Screen size: about 38,000 compounds; about 1,200 (3.2%) showed an effect of 50% or more. The median lay at about -58%. Many of the other results were omitted from the sample, so strong results are more common in it than they were.
The compounds below were run on Plasmodium falciparum (assay: Calibr Malaria Delayed Death Assay SOP). Conditions: concentration 4.99e-06 (unit not given; other assays of the set use mol/L).
Format: functional, organism-based
Set-up: scale not given: in the data most compounds retested in dose-response had high values

SMILES	Percent Effect
CN(Cc1ccccn1)C1CCC[C@@H]2CN(CC3CC3)C[C@H]12.O=C(O)C(F)(F)F.O=C(O)C(F)(F)F (stereo partly specified)	68.03%
COc1cccc([C@@H]2CCN(Cc3[nH]nc(C)c3Cl)C[C@H]2O)c1	-13.94%
CC(O)CN1CCC(CNCc2ccc(S(C)(=O)=O)cc2)CC1 (stereo unspecified)	-36.2%
Cc1ccc(CN(C)CC2(O)CCCN(C)C2)o1 (stereo unspecified)	53.08%
Cc1nc(CSCc2ccc(OCC(F)(F)F)nc2)no1	-117.9%
Cc1cn2c(n1)C(CNCC1=Cc3ccccc3OC1)CCC2 (stereo unspecified)	78.44%
C[C@@H]1CN(c2nc3c(cc2C(N)=O)CCC3)C[C@@]1(O)C1CCC1	-102.5%
CN(C)c1ncc(CNC(=O)Nc2ccccc2C(F)(F)F)n1C	-113.2%
CN(Cc1ccc(C#N)cc1)CC1CCS(=O)(=O)C1 (stereo unspecified)	-39.39%
CCN1CCc2[nH]cnc2C12CCN(C(=O)CCc1cccs1)CC2	-14.54%
OC(CNC1CCOCC1)c1cccc(OCc2ccccc2)c1 (stereo unspecified)	51.28%
NC(=O)C1CN(Cc2c(O)ccc3oc4c(c23)CCCC4)CCO1 (stereo unspecified)	-24.38%
COCC(=O)N1CCCN(Cc2cc(C(C)C)no2)CC1	-33.31%
O=c1[nH]cccc1-c1nccc(C2(c3ccccc3Cl)CCNCC2)n1	-5.024%
Cc1nc(CN2CC[C@@H](OCC3CC3)[C@@H]2Cc2cccnc2)cs1.O=C(O)C(F)(F)F.O=C(O)C(F)(F)F	6.851%
Cc1ncc2c(n1)CN(CC(=O)Nc1cc(C)on1)CC2	-14.27%
CC(C)c1nncn1CCNC(=O)c1ccc(Cl)cc1O	-118.9%
C[C@]1(O)CN(Cc2ncc[nH]2)CC[C@@H]1Oc1cccc(F)c1	-12.82%
CCOCC1CN(Cc2ccc(OC)cc2)Cc2nn(CC3CC3)cc21.O=C(O)C(F)(F)F (stereo unspecified)	-47.96%
COc1cc(C(=O)NCCCO)cc2occc12	-87.71%
COc1cccc(CC(=O)N2CCCSCC2CN2CCCC2)c1 (stereo unspecified)	54.27%
CCc1ccc2nc(C)cc(C(=O)N[C@@H]3CNC[C@H]3O)c2c1	-23.23%
COC(=O)CNC(=O)C(C)Oc1ccccc1C(F)(F)F (stereo unspecified)	-63.42%
CCc1ccccc1CN1CCN(Cc2ncc[nH]2)[C@H]2CS(=O)(=O)C[C@H]21	-62.66%
CCc1ccc(-c2cc(C(F)(F)F)nc(N3CCC(N)CC3)n2)cc1	81.95%
COCCn1ccnc1C1CCN(C(=O)CSc2nnc(C)s2)CC1	-110.9%

SMILES	Percent Effect
O=c1oc2ccccc2n1CCCN1CCCC1c1ccc(O)cc1 (stereo unspecified)	52.75%
CCC(O)Cn1cc(C2=CCN(Cc3cc(O)nc(C)n3)CC2)cn1 (stereo unspecified)	-28.24%
O=C(NCCN1CCC(c2cccs2)CC1)c1ccccc1C(F)(F)F	31.51%
CS(=O)(=O)N1CCOCC2(CCN(Cc3ccoc3)CC2)C1.O=C(O)C(F)(F)F	-77.45%
CN(C(=O)Nc1nncs1)C1CCN(c2ccccc2Cl)C1=O (stereo unspecified)	-21.66%
N#Cc1cc(Cn2cnc(C3CCC3)cc2=O)ccc1F	-42.13%
CC(C)[C@H]1CN(c2ccncc2)C[C@@H]1NS(=O)(=O)N(C)C	-51.73%
O=C(CC1NC(N2CCc3ccccc32)=NC1=O)Nc1ccccc1 (stereo unspecified)	-56.07%
COc1ccc(C(C)NCc2ccsc2)cc1Cn1cccn1 (stereo unspecified)	71.68%
COc1ccccc1N1CCC(CNS(=O)(=O)c2cccs2)C1 (stereo unspecified)	4.169%
Cc1ccc(-c2nc(CN3CCn4c(nnc4C4CC4)C3)co2)c(C)c1	-40.53%
CCn1c(C2CCN(C(=O)c3cc(CC(C)C)no3)CC2)nn(C)c1=O	-42.91%
Cc1nc(NCCC23CCCN2CCC3)cc(C2CCCNC2)n1 (stereo unspecified)	-30.47%
COCCN1C[C@@H]2[C@@H](OC)CCN(Cc3cccs3)[C@@H]2C1.O=C(O)C(F)(F)F.O=C(O)C(F)(F)F	66.16%
NC(=O)NCC1CCCCN1C(=O)c1cc(F)cc(F)c1 (stereo unspecified)	-156.9%
O=c1cc(Cn2ccnc2)nc2n1CCCN(Cc1ccncc1)C2	-42.89%
OCc1cccc(CNCc2cccc3c2OCCO3)c1	41.91%
Cc1cccc(C2(C(=O)NCC3CN(C)CCO3)CC2)c1 (stereo unspecified)	-0.8202%
Cc1c(C(=O)NCCCC(N)=O)sc2ccc(F)cc12	-72.75%
Cn1cc(C(=O)CC2CCCN2C(=O)c2c[nH]c3ccccc23)cn1 (stereo unspecified)	4.786%
COCCNC(=O)NCc1ccc(OC(C)C)c(F)c1	-81.14%
CC1CCC(NC(=O)NCC(C)(C)CCS(C)(=O)=O)CC1 (stereo unspecified)	-129.7%
Fc1cccc(C(NCc2ncc[nH]2)c2ccccc2)c1 (stereo unspecified)	67.9%
CCNS(=O)(=O)c1cnccc1N1CCN(CCO)CC1	-122.2%
CSc1ccc(CNC2(c3ccc(F)cc3)CCOCC2)cc1	28.49%
Cc1ccccc1C(=O)N1CCCn2cnc(CN3CCCC3=O)c2C1	-111.5%

SMILES	Percent Effect
CC(C)OCCCNC(=O)NCc1cccc(-n2ccnc2)c1	-80.58%
CC(C)N(CCNC(=O)c1ccc(S(=O)(=O)NC2CC2)cc1)C(C)C	3.108%
NCC1CCN(c2nc(C3CCCC3)nc3c2CCNCC3)C1 (stereo unspecified)	93.21%
Cn1nc2c(c1NC(=O)c1ccc(C3CCCN3C3CCC3)s1)CCC2 (stereo unspecified)	4.44%
Cn1cc(CN2CCCC(CCc3ccccc3C(F)(F)F)C2)cn1 (stereo unspecified)	87.33%
CC(=O)c1ccc(NC(=O)C(NC(=O)Nc2ccccc2)C(C)C)cc1 (stereo unspecified)	-29.84%
CCN1CCOC(CNCc2ccccn2)C1 (stereo unspecified)	-142.7%
Cc1nc(N2CCCC2)nc2c1CN(C(C)C)CC2.O=C(O)C(F)(F)F	-39.09%
O=C(O)C(F)(F)F.c1cnc(N2CCCC3(COCCN(CC4CC4)C3)C2)nc1 (stereo unspecified)	37.44%
O=C(O)c1ccc(CNC(=O)C2CCN(C(=O)C3CCC3)CC2)s1	-58.95%
COc1ccc(C[C@H]2CN(c3nnc(C)s3)CC[C@H]2OC)cc1.O=C(O)C(F)(F)F	-6.177%
CC[C@H](C)[C@H](NC(=O)c1cccc(-n2cnnn2)c1)C(=O)OC	-118.3%
CN(C)CC(=O)N1CCc2sc(C(=O)NCC3CC3)cc21.O=C(O)C(F)(F)F	-49.99%
O=C(O)Cn1nc(C2CC2)c2c(-c3ccco3)ccnc21	-116%
CCN(C)S(=O)(=O)NCC1CCCN(Cc2ccccc2F)C1 (stereo unspecified)	74.13%
CSCC(=O)NCc1cc(Br)ccc1OC(F)F	-97.53%
Cc1nn(C)c2c(N3CCC(C)CC3)nc(C3CC3)nc12	-7.534%
CNC(=O)N1CCC(NC(=O)c2cnn(C)c2)CC1	-113.2%
Cc1nc(CN2CCCn3c(nc(Cn4cncn4)cc3=O)C2)cs1.O=C(O)C(F)(F)F	-37.93%
O=S(=O)(C1CC1)N1CC[C@H](OCC2CC2)[C@@H]1Cc1ccncc1	-74.15%
CC(Nc1ncnc2c1CCNC2)c1ccc2c(c1)CCCC2 (stereo unspecified)	70.15%
NC(=O)NCCC(=O)NCc1cccnc1N1CCc2ccccc2C1	-76.53%
CN(Cc1ccccc1)CC(C)(C)NC(=O)c1ccon1	-38.2%
CC(=O)c1cccc(OCc2cc(C(=O)N3CCCCO3)n[nH]2)c1	-55.13%
O=S(=O)(Cc1ccccc1F)Cc1nnnn1C1CC1	-164.7%
COCC1c2c(cnn2C)CCN1Cc1ccco1.O=C(O)C(F)(F)F.O=C(O)C(F)(F)F (stereo unspecified)	-7.218%

SMILES	Percent Effect
Cc1nc2c(c(N3CCC(CN4CCCC4=O)CC3)n1)CCNCC2	-95.59%
COc1cc2nc(NCc3cc(C)on3)nc(N)c2cc1OC	61%
O=C(Cc1cccc(Cl)c1)N[C@@H]1CCNC[C@H]1O	-79.06%
Cc1ccc2cccc(S(=O)(=O)N(C)CC3CCN(C)C3)c2n1 (stereo unspecified)	35.25%
c1ccc2[nH]c(C3CCN(Cc4nnc(C5CC5)o4)CC3)cc2c1	-66.02%
c1cc(N2CCSCC2)ccc1CNc1cncc2nnnn12	-124.6%
O=C1c2ccccc2C(=O)N1CC(O)Cn1nc(-c2cccs2)oc1=O (stereo unspecified)	1.705%
Cn1c(C2CC2)nc2c1CCN(CCOc1ccccc1C#N)C2	-3.674%
Cl.OC(CNCc1ccccc1C(F)(F)F)c1ccccc1 (stereo unspecified)	81.89%
CCOCc1ncn2c1CN(C(=O)Nc1cccc(F)c1)CC2	-77.13%
Cn1cc(CN2CC3(CCN(Cc4ccsc4)C3)C2)cn1	-1.772%
Cc1noc(C)c1CNC1CCN(c2ccccc2OC(F)F)C1 (stereo unspecified)	63.44%
Cc1nc(NCC23CCCN2CCC3)cc(C2CCCNC2)n1 (stereo unspecified)	-55.92%
Cc1cnc(N2CC[C@@H]3O[C@@H](COCC(=O)N(C)C)CC[C@@H]32)nc1.O=C(O)C(F)(F)F	-30.4%
CCCc1cncnc1N1CCC2(CCC(=O)N(C3CCCC3)C2)CC1	27.32%
OC(CN1CCN(CC2CCCCC2)CC1)c1ccccc1 (stereo unspecified)	2.939%
CN(C)C(=O)N1CCC2(CC(=O)N(c3cccc(C#N)c3)C2)C1 (stereo unspecified)	-56.91%
CCc1cnc(C)nc1NCCN1CCCCCC1	42.39%
CC(C)c1nn(C)c(N(C)C)c1CNCC(O)c1cccc(F)c1 (stereo unspecified)	28.02%
Cc1cc2[nH]c(=O)oc2cc1S(=O)(=O)N1CCC(N2CCCC2=O)CC1	-16.02%
Cn1cc(CNCCC(=O)NCc2ccccc2)c(-c2cccnc2)n1	-26.7%
CC(=O)N1CCC2(CC1)CN(C(=O)c1cccnc1)c1ccc(F)cc12.O=C(O)C(F)(F)F	-38.16%
Cc1cccc(CNC2CCN(CCc3ccncc3)CC2)c1C	75.22%

From ChEMBL document CHEMBL3988442, “University of Dundee, Small-Polar-MMV Screening Library” (2021)
